Experimental data taken from PubChem BioAssay (EPA / NIEHS).
Several values for one entry are separate records, joined by “and”; a condition that tells them apart may be missing. Equal values may be shown once. Records with an inconclusive call do not appear. Activity calls are given as the source filed them. The calls were made as follows: active = hit-call score of the fitted dose curve at least 0.9, where 1 is the maximum; inconclusive = response in the unintended direction; inactive = score below 0.9.

Tests used:
[1] = target: Serine/threonine-protein phosphatase PP1-alpha catalytic subunit (Homo sapiens) (UniProt P62136); test: NVS_ENZ_hPPP1CA: NovaScreen (NVS) Enzymatic Assay for human Protein Phosphatase 1 Aatalytic subunit Alpha (PPP1CA) (AID 2283200)
Method: (§1) NVS_ENZ_hPPP1CA is a biochemical, single-readout assay that uses extracted gene-proteins in a cell-free assay. Measurements were taken 1.33 hours after chemical dosing in a 384-well plate.NVS_ENZ_hPPP1CA is one of one assay component(s) measured or calculated from the NVS_ENZ_hPPP1CA assay. It is designed to make measurements of enzyme activity, a form of enzyme reporter, as detected with fluorescence intensity signals by Fluorescence and electrophoretic mobility shift technology.Data from the assay component NVS_ENZ_hPPP1CA was analyzed into 1 assay endpoint. This assay endpoint, NVS_ENZ_hPPP1CA, was analyzed in the positive analysis fitting direction relative to DMSO as the negative control and baseline of activity. Using a type of enzyme reporter, loss-of-signal activity can be used to understand changes in the enzymatic activity as they relate to the gene PPP1CA. Furthermore, this assay endpoint can be referred to as a primary readout, because this assay has produced multiple assay endpoints where this one serves a enzymatic activity function. To generalize the intended target to other relatable targets, this assay endpoint is annotated to the phosphatase intended target family, where the subfamily is serine/threonine phosphatase.
(§2) Binding assays used specific radioligands (tritiated, iodinated) with non-radioactive competitive displacement ligands in agonist or antagonist protocols (as indicated) and various reference compounds and inhibitors to titrate specific binding to receptors and transporters. Most enzyme assays (CYPs, kinases, phosphatases, proteases, HDACs) used recombinant protein and specific substrates (fluorescence mostly, some colorimetric and radioactive) and inhibitors, followed by a biochemical separation of substrate and product. All assays for the biochemical HTS were initially run in duplicate at a single concentration (10 uM for CYP450 assays and 25 uM for all others). Assay-chemical combinations meeting a pre-defined threshold (e.g., 30% inhibition and other criteria defined below) were then run in singleton concentration-response format with maximum concentration of 20 uM for CYPs and 50 uM for all others. Each assay was run with positive and negative controls, and concurrent controls on every plate. The follow-up (secondary) screen tested active chemical-pairs in concentration series, as well as a few additional assays not tested in the primary screen, some selected negative inactives, and several cases re-run in the concentration series for confirmatory purposes.

[2] = target: human Phosphoinositide 3-kinase alpha (PI3Ka), PIK3CA (gene 5290) (UniProt P42336); test: NVS_ENZ_hPI3Ka: NovaScreen (NVS) Enzymatic Assay for human Phosphoinositide 3-kinase alpha (PI3Ka) (AID 2283196)
Method: NVS_ENZ_hPI3Ka is a biochemical, single-readout assay that uses extracted gene-proteins in a cell-free assay. Measurements were taken 1 hour after chemical dosing in a 384-well plate.NVS_ENZ_hPI3Ka is one of one assay component(s) measured or calculated from the NVS_ENZ_hPI3Ka assay. It is designed to make measurements of enzyme activity, a form of enzyme reporter, as detected with fluorescence intensity signals by Fluorescence and electrophoretic mobility shift technology.Data from the assay component NVS_ENZ_hPI3Ka was analyzed into 1 assay endpoint. This assay endpoint, NVS_ENZ_hPI3Ka, was analyzed in the positive analysis fitting direction relative to DMSO as the negative control and baseline of activity. Using a type of enzyme reporter, loss-of-signal activity can be used to understand changes in the enzymatic activity as they relate to the gene PIK3CA. Furthermore, this assay endpoint can be referred to as a primary readout, because this assay has produced multiple assay endpoints where this one serves a enzymatic activity function. To generalize the intended target to other relatable targets, this assay endpoint is annotated to the kinase intended target family, where the subfamily is phosphoinositol kinase.
as §2

[3] = target: Tyrosine-protein phosphatase non-receptor type 13 (Homo sapiens) (UniProt Q12923); test: NVS_ENZ_hPTPN13: NovaScreen (NVS) Enzymatic Assay for human Protein Tyrosine Phosphatase Non-receptor Type 13 (PTPN13) (AID 2283205)
Method in brief: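 Cell-free assay of recombinant human PTPN13 with a fluorescent substrate, product separated by electrophoretic mobility shift and read 0.5 h after dosing. Primary screen at 25 uM in duplicate, then concentration-response up to 50 uM. Loss of signal fitted against DMSO.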

[4] = target: Tyrosine-protein phosphatase non-receptor type 11 (Homo sapiens) (UniProt Q06124); test: NVS_ENZ_hPTPN11: NovaScreen (NVS) Enzymatic Assay for human Protein Tyrosine Phosphatase Non-receptor Type 11 (PTPN11) (AID 2283202)
Method in brief: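 Recombinant human PTPN11 activity on a fluorescent substrate, with substrate/product separated by electrophoretic mobility shift; read 0.5 h after dosing, loss of signal vs DMSO. Duplicate 25 uM screen, then concentration-response up to 50 uM.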

[5] = target: Tyrosine-protein phosphatase non-receptor type 12 (Homo sapiens) (UniProt Q05209); test: NVS_ENZ_hPTPN12: NovaScreen (NVS) Enzymatic Assay for human Protein Tyrosine Phosphatase Non-receptor Type 12 (PTPN12) (AID 2283204)
Method in brief: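 Single-concentration duplicates (25 uM) preceded singleton concentration-response up to 50 uM for chemicals passing threshold. Cell-free recombinant PTPN12 activity was read 1.33 h after dosing via fluorescence after mobility-shift separation; loss of signal versus DMSO.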

[6] = target: human Phosphodiesterase 5 (PDE5), PDE5A (gene 8654) (UniProt O76074); test: NVS_ENZ_hPDE5: NovaScreen (NVS) Enzymatic Assay for human Phosphodiesterase 5 (PDE5) (AID 2283194)
Method in brief: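 Recombinant human PDE5 with specific substrate, read 1 h after dosing by fluorescence with electrophoretic mobility-shift separation of substrate and product. Initial single-concentration duplicate screen at 25 uM, actives followed in concentration series; loss of activity versus DMSO.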

[7] = target: human Phosphodiesterase 10 (PDE10), PDE10A (gene 10846) (UniProt Q9Y233); test: NVS_ENZ_hPDE10: NovaScreen (NVS) Enzymatic Assay for human Phosphodiesterase 10 (PDE10) (AID 2283195)
Method in brief: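 Recombinant human PDE10 with fluorescent substrate, 1 h, product separated by electrophoretic mobility shift. Loss of enzyme activity fitted against DMSO; initial screen 25 uM in duplicate, actives run to 50 uM maximum.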

PPP2CA (gene 5515) = PPP2CA (gene 5515) (UniProt P67775); test: NVS_ENZ_hPPP2CA: NovaScreen (NVS) Enzymatic Assay for human Protein Phosphatase 2 Aatalytic subunit Alpha (PPP2CA) (AID 2283199)
Method: as §1, with “NVS_ENZ_hPPP2CA” for “NVS_ENZ_hPPP1CA”, “plate.NVS_ENZ_hPPP2CA” for “plate.NVS_ENZ_hPPP1CA”, “NVS_ENZ_hPPP2CA,” for “NVS_ENZ_hPPP1CA,”, “PPP2CA.” for “PPP1CA.”
as §2

[8] = target: human Protein Tyrosine Phosphatase Non-receptor Type 1 (PTPN1), PTPN1 (gene 5770) (UniProt P18031); test: NVS_ENZ_hPTPN1: NovaScreen (NVS) Enzymatic Assay for human Protein Tyrosine Phosphatase Non-receptor Type 1 (PTPN1) (AID 2283201)
Method: as §1, with “NVS_ENZ_hPTPN1” for “NVS_ENZ_hPPP1CA”, “plate.NVS_ENZ_hPTPN1” for “plate.NVS_ENZ_hPPP1CA”, “NVS_ENZ_hPTPN1,” for “NVS_ENZ_hPPP1CA,”, “PTPN1.” for “PPP1CA.”, “non-receptor tyrosine” for “serine/threonine”, “phosphatase. […]” for “phosphatase.”

[9] = target: human Phosphatase and Tensin Homolog (PTEN), PTEN (gene 5728) (UniProt P60484); test: NVS_ENZ_hPTEN: NovaScreen (NVS) Enzymatic Assay for human Phosphatase and Tensin Homolog (PTEN) (AID 2283203)
Method in brief: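 Cell-free recombinant human PTEN with fluorescent substrate; product separated by electrophoretic mobility shift and read by fluorescence 1 h after dosing. Primary screen in duplicate at 25 uM, actives followed in concentration series versus DMSO.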

Serine/threonine-protein phosphatase PP1-alpha catalytic subunit (Homo sapiens), sequence (P62136 whole entry, looked up): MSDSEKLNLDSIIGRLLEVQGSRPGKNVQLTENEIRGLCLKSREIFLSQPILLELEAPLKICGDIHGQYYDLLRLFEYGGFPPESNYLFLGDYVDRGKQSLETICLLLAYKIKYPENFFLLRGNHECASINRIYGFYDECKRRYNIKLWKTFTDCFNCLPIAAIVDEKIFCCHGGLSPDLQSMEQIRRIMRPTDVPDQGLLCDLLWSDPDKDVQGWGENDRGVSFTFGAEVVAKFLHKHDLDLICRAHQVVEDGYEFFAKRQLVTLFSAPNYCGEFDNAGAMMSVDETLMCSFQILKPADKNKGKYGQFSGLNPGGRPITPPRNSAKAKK
human Phosphoinositide 3-kinase alpha (PI3Ka), PIK3CA (gene 5290), sequence (P42336 whole entry, looked up): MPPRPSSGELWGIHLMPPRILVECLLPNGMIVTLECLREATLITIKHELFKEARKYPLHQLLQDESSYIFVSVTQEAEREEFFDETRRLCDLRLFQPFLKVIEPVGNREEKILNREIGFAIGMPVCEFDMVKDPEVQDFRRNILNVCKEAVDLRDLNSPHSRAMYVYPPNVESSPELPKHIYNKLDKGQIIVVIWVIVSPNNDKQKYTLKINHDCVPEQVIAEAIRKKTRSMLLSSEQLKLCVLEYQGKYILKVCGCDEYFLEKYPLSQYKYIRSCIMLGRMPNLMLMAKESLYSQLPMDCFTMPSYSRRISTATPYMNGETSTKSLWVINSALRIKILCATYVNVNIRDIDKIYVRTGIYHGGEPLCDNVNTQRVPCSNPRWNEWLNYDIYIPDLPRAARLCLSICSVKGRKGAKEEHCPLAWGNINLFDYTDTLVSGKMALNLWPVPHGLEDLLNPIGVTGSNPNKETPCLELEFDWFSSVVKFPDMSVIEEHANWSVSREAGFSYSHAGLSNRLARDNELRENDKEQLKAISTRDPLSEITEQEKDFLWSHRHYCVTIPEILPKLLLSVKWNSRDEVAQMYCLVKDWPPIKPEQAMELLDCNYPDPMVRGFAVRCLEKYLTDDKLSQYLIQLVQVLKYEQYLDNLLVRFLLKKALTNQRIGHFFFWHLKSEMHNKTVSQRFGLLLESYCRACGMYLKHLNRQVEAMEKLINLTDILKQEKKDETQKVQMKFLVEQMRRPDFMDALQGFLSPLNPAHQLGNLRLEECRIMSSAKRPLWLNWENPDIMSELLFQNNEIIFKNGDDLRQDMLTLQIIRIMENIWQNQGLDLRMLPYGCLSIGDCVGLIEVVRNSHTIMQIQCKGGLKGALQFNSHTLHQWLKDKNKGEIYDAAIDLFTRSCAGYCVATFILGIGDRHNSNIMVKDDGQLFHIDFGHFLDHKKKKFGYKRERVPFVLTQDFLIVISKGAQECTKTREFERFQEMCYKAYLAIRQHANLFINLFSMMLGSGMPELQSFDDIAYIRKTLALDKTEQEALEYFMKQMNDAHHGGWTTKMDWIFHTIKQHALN
human Phosphatase and Tensin Homolog (PTEN), PTEN (gene 5728), sequence (P60484 whole entry, looked up): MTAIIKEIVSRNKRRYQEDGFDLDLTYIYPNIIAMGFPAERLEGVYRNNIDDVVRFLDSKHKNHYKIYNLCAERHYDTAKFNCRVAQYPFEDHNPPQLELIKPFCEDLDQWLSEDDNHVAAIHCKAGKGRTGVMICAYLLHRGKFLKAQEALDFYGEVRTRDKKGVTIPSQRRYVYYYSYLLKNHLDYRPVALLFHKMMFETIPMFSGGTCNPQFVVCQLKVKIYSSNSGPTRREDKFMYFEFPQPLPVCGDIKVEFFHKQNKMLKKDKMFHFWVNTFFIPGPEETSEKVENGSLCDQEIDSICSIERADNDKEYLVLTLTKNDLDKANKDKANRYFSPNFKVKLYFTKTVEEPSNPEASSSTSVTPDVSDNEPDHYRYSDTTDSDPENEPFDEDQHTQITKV
PPP2CA (gene 5515), sequence (P67775 whole entry, looked up): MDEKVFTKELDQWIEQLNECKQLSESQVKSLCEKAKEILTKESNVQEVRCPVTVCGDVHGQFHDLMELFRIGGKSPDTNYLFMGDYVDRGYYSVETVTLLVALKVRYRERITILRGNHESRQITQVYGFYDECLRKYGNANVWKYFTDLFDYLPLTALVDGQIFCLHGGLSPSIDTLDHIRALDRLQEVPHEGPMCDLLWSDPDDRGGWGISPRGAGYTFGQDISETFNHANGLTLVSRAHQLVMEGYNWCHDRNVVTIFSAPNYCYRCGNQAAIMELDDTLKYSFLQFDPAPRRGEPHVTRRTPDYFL
Tyrosine-protein phosphatase non-receptor type 11 (Homo sapiens), sequence (Q06124 whole entry, looked up): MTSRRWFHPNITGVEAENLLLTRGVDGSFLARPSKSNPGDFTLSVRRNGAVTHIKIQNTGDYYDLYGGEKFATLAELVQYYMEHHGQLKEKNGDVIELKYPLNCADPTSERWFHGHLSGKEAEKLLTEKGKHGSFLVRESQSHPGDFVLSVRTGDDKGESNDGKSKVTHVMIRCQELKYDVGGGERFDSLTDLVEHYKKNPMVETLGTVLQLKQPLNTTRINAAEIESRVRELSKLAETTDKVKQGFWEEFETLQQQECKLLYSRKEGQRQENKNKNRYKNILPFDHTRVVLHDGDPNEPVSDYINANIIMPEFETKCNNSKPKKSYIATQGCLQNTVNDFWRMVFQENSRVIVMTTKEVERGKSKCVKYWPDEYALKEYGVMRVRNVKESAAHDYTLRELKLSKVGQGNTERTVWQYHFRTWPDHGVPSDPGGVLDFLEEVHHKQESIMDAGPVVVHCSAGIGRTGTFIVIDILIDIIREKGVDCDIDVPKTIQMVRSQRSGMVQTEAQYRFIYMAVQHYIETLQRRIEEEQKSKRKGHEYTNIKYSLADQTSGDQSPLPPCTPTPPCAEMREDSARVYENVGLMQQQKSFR
human Protein Tyrosine Phosphatase Non-receptor Type 1 (PTPN1), PTPN1 (gene 5770), sequence (P18031 whole entry, looked up): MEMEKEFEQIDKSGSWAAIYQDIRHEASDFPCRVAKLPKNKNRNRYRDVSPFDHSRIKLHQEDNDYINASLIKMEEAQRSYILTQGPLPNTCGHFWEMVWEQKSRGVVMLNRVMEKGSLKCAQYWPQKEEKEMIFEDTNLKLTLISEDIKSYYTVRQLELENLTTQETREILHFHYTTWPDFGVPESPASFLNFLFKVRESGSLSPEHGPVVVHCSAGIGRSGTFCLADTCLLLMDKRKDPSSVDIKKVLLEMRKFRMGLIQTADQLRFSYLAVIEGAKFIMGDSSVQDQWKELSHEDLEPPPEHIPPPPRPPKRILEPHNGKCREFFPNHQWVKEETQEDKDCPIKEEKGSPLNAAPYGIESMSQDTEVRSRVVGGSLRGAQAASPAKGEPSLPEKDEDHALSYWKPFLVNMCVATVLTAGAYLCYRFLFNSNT
human Phosphodiesterase 10 (PDE10), PDE10A (gene 10846), sequence (Q9Y233 whole entry, looked up): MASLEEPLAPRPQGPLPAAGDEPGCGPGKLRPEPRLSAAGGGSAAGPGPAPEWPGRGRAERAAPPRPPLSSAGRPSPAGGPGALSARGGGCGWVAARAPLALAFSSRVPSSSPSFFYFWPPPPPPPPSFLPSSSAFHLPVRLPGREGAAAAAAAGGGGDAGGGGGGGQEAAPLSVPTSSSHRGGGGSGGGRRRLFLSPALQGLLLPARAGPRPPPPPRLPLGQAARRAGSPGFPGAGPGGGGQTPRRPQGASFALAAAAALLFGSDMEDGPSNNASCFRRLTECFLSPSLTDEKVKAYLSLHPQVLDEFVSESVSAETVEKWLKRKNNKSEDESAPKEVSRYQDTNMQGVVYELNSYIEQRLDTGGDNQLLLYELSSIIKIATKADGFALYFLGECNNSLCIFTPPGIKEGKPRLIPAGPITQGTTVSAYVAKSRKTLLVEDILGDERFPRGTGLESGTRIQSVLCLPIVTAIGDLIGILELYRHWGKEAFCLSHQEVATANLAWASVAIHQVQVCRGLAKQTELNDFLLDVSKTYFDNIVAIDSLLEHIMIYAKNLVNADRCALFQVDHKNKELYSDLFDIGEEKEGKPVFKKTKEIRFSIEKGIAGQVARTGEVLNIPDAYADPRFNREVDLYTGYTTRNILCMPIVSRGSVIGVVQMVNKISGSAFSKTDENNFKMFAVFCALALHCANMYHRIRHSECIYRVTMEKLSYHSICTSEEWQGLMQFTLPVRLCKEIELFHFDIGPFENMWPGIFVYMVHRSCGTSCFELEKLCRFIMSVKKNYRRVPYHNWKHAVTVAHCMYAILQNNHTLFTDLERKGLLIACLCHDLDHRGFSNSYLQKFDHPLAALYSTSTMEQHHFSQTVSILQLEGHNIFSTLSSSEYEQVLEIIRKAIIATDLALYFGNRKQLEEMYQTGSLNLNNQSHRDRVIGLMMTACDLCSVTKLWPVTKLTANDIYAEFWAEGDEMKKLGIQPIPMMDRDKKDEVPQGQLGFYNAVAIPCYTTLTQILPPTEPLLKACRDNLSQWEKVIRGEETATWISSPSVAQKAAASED
Tyrosine-protein phosphatase non-receptor type 12 (Homo sapiens), sequence (Q05209 whole entry, looked up): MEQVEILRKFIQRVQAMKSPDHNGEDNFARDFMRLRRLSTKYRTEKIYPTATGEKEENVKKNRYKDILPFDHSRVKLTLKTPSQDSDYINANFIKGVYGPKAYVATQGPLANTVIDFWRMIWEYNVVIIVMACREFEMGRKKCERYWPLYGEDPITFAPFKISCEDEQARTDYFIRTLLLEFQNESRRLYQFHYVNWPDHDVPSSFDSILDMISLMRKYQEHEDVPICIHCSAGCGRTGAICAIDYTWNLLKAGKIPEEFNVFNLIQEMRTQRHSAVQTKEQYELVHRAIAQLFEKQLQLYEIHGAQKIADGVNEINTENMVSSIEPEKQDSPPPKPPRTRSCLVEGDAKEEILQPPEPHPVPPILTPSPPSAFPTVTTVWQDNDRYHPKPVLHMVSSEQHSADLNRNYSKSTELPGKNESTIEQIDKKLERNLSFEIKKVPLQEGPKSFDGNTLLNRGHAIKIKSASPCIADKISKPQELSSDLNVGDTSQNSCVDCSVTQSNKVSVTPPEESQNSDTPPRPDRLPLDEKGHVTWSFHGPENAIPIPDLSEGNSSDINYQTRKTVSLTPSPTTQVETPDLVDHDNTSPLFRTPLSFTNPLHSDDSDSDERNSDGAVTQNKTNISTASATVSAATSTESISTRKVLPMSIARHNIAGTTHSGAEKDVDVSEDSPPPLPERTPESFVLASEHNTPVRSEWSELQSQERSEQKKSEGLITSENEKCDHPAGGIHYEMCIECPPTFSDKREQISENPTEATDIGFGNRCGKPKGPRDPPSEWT

**Q.** `Oc1ccccc1-c1ccccc1` was tested. Which outcome [1] did it give?
**A.** The outcome was “inactive”.

**Q.** Which outcome [2] does the source give for `CO/C=C(/C(=O)OC)c1ccccc1Oc1cc(Oc2ccccc2C#N)ncn1` here?
**A.** Its outcome is “inactive”.

**Q.** What about the AC50 [3] of the same molecule?
**A.** The AC50 was 0.113 µM (active).

**Q.** What does the source list for `CNC(=S)S`?
**A.** outcome [4]: inactive; outcome [5]: inactive

**Q.** For `CS/C(C)=N/OC(=O)N(C)SN(C)C(=O)O/N=C(\C)SC`, which outcome [2] is on record?
**A.** Its outcome is “inactive”.

**Q.** How did the outcome [4] turn out when `COc1ccc(C(c2ccc(OC)cc2)C(Cl)(Cl)Cl)cc1` was run?
**A.** Its outcome is “inactive”.

**Q.** With `CCCN(CCC)c1c([N+](=O)[O-])cc(S(N)(=O)=O)cc1[N+](=O)[O-]` as the molecule, how does the outcome [6] read?
**A.** The outcome was “inactive”.

**Q.** What about the outcome [7] of the same molecule?
**A.** The outcome was “inactive”.

**Q.** And the outcome [2]?
**A.** The outcome was “inactive”.

**Q.** What about the outcome (PPP2CA (gene 5515)) of the same molecule?
**A.** The outcome was “inactive”.

**Q.** What about the outcome [1] of the same molecule?
**A.** Its outcome is “inactive”.

**Q.** What about the outcome [8] of the same molecule?
**A.** The outcome was “inactive”.

**Q.** And the outcome [4]?
**A.** The outcome was “inactive”.

**Q.** And the outcome [3]?
**A.** Its outcome is “inactive”.

**Q.** For `CON(C)C(=O)Nc1ccc(Cl)c(Cl)c1`, which AC50 [6] is on record?
**A.** The AC50 was 7.19 µM (active) and 9.03 µM (active).

**Q.** What about the outcome [9] of the same molecule?
**A.** The outcome was “inactive”.

**Q.** How did the AC50 [6] turn out when `Cc1ccc(-c2c(Cl)nc(C#N)n2S(=O)(=O)N(C)C)cc1` was run?
**A.** Its AC50 is 11.7 µM (active).

**Q.** And the outcome [9]?
**A.** The outcome was “inactive”.

**Q.** For `COC(=O)c1ccccc1C(=O)OC`, which outcome [2] is on record?
**A.** The outcome was “inactive”.

**Q.** Which outcome (PPP2CA (gene 5515)) does the source give for `COc1nc(C)nc(NC(=O)NS(=O)(=O)c2ccccc2Cl)n1` here?
**A.** The outcome was “inactive”.

**Q.** For `CCCCNC(=O)OCC#CI`, which outcome [1] is on record?
**A.** Its outcome is “inactive”.

**Q.** `CCCCOC(=O)c1ccccc1C(=O)OCCCC` was tested. Which outcome [4] did it give?
**A.** The outcome was “inactive”.

**Q.** Which outcome [6] does the source give for `CCCCNC(=O)n1c(NC(=O)OC)nc2ccccc21` here?
**A.** The outcome was “inactive”.

**Q.** How did the outcome (PPP2CA (gene 5515)) turn out when `CCOC(=O)CC(SP(=S)(OC)OC)C(=O)OCC` (stereo not given) was run?
**A.** The outcome was “inactive”.

**Q.** And the outcome [1]?
**A.** The outcome was “inactive”.

**Q.** With `CC1COC(Cn2cncn2)(c2ccc(Oc3ccc(Cl)cc3)cc2Cl)O1` (stereo not given) as the molecule, how does the outcome [6] read?
**A.** Its outcome is “inactive”.

**Q.** For `C#CCOS(=O)OC1CCCCC1Oc1ccc(C(C)(C)C)cc1` (stereo not given), which outcome [9] is on record?
**A.** Its outcome is “inactive”.

**Q.** `COc1nc(C)nc(NC(=O)NS(=O)(=O)c2ccccc2CCC(F)(F)F)n1` was tested. Which AC50 [6] did it give?
**A.** The AC50 was 25 µM (active).

**Q.** What about the outcome [2] of the same molecule?
**A.** The outcome was “inactive”.

**Q.** Which outcome [1] does the source give for `Cc1cc(Cl)ccc1OCC(=O)O` here?
**A.** The outcome was “inactive”.

**Q.** Which outcome [8] does the source give for `COP(=S)(OC)Oc1nc(Cl)c(Cl)cc1Cl` here?
**A.** Its outcome is “inactive”.

**Q.** With `N#Cc1nn(-c2c(Cl)cc(C(F)(F)F)cc2Cl)c(N)c1S(=O)C(F)(F)F` (stereo not given) as the molecule, how does the outcome [2] read?
**A.** The outcome was “inactive”.

**Q.** Which AC50 [6] does the source give for `O=C(Nc1ccccc1)Nc1ccnc(Cl)c1` here?
**A.** Its AC50 is 10 µM (active).

**Q.** Which outcome [6] does the source give for `CCOP(=S)(OCC)SCn1c(=O)oc2cc(Cl)ccc21` here?
**A.** Its outcome is “inactive”.

**Q.** `CN(C)C(=S)SSC(=S)N(C)C` was tested. Which outcome [2] did it give?
**A.** Its outcome is “inactive”.

**Q.** With `COc1cnc(OC)n2nc(NS(=O)(=O)c3c(OCC(F)F)cccc3C(F)(F)F)nc12` as the molecule, how does the outcome [7] read?
**A.** Its outcome is “inactive”.

**Q.** What about the outcome (PPP2CA (gene 5515)) of the same molecule?
**A.** The outcome was “inactive”.

**Q.** For `CCNc1nc(Cl)nc(NC(C)C)n1`, which AC50 [6] is on record?
**A.** The AC50 was 4.96 µM (active) and 8.17 µM (active).

**Q.** With `CC1=C(C(=O)Nc2ccccc2)SCCO1` as the molecule, how does the outcome [2] read?
**A.** Its outcome is “inactive”.
